Where “and” joins values, the source holds several entries; their conditions need not be identical. Identical values can stand only once. Some structures have more than one record in an assay (separate samples or runs), and their calls can disagree. Calls of active or inactive are those of the source. Rule for the calls: active = hit-call score of the fitted dose curve at least 0.9, where 1 is the maximum; inactive = score below 0.9.
Tests used:
[1] = read-out: Tissue Factor, F3 (gene 2152); experiment: BSK_CASM3C_TissueFactor: BioMAP Diversity Plus: CASM3C Assay for Tissue Factor Biomarker Activity (AID 2283052); settings: primary human coronary artery smooth muscle cells; actives raise or lower the signal;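 note: cell surface tissue factor protein level read by ELISA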
[2] = read-out: Interferon-gamma inducible Protein 10 (IP10), CXCL10 (gene 3627); experiment: BSK_hDFCGF_IP10: BioMAP Diversity Plus: hDFCGF Assay for Interferon-gamma inducible Protein 10 (IP10) Biomarker Activity (AID 2283053); settings: primary human foreskin fibroblasts; actives raise or lower the signal
Method in brief: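 IP-10 levels, quantified by ELISA, are taken from human foreskin fibroblast cultures 24 h after chemical treatment, with DMSO serving as negative control and baseline for bidirectional analysis.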

[3] = read-out: Urokinase-type plasminogen activator receptor (uPAR), PLAUR (gene 5329); experiment: BSK_CASM3C_uPAR: BioMAP Diversity Plus: CASM3C Assay for Urokinase-type plasminogen activator receptor (uPAR) Biomarker Activity (AID 2283054); settings: primary human coronary artery smooth muscle cells; actives raise or lower the signal;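 note: cell-surface uPAR protein level quantified by ELISA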
[4] = read-out: Vascular cell adhesion molecule 1 (VCAM1), VCAM1 (gene 7412); experiment: BSK_CASM3C_VCAM1: BioMAP Diversity Plus: CASM3C Assay for Vascular cell adhesion molecule 1 (VCAM1) Biomarker Activity (AID 2283055); settings: primary human coronary artery smooth muscle cells; actives raise or lower the signal;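 note: VCAM-1 protein level quantified by ELISA on the cells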
[5] = read-out: Collagen III, COL3A1 (gene 1281); experiment: BSK_hDFCGF_CollagenIII: BioMAP Diversity Plus: hDFCGF Assay for Collagen III Biomarker Activity (AID 2283056); settings: primary human foreskin fibroblasts; actives raise or lower the signal
Method in brief: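 hDFCGF primary human dermal fibroblasts; 24 h chemical exposure; collagen III by ELISA; bidirectional curve fit vs DMSO baseline (gain or loss of signal).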

[6] = read-out: Interleukin-8 (IL8), CXCL8 (gene 3576); experiment: BSK_hDFCGF_IL8: BioMAP Diversity Plus: hDFCGF Assay for Interleukin-8 (IL8) Biomarker Activity (AID 2283058); settings: primary human foreskin fibroblasts; actives raise or lower the signal
Method in brief: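 ELISA read-out of IL-8 from primary human foreskin fibroblast cultures taken 24 h after dosing; values are bidirectional fits relative to DMSO vehicle.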

[7] = BSK_hDFCGF_Proliferation: Cell Proliferation Assessment in the BioMAP Diversity Plus: hDFCGF Assay (AID 2283059); settings: primary human foreskin fibroblasts;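 note: curves fitted for both rise and fall of signal versus DMSO baseline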
Method in brief: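 This proliferation readout used SRB total-protein staining of human foreskin fibroblasts […], normalized to DMSO with bidirectional curve fitting.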

[8] = read-out: Macrophage colony-stimulating factor (MCSF), CSF1 (gene 1435); experiment: BSK_hDFCGF_MCSF: BioMAP Diversity Plus: hDFCGF Assay for Macrophage colony-stimulating factor (MCSF) Biomarker Activity (AID 2283060); settings: primary human foreskin fibroblasts; actives raise or lower the signal
Method in brief: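 ELISA read-out of M-CSF in human dermal foreskin fibroblast cultures, 24 h after chemical dosing; gain or loss of signal fitted bidirectionally relative to DMSO baseline.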

[9] = BSK_hDFCGF_SRB: Viability Assessment in the BioMAP Diversity Plus: hDFCGF Assay (AID 2283061); settings: primary human foreskin fibroblasts;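 note: cells exposed to compound for 24 h before the read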
Method in brief: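 Primary human foreskin fibroblasts; 24 h post-dose; fixed 10% TCA, stained 0.1% SRB, A560 read; total protein as overt cytotoxicity measure; curves fit bidirectionally vs DMSO control.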

[10] = read-out: Monokine induced gamma interferon (MIG), CXCL9 (gene 4283); experiment: BSK_hDFCGF_MIG: BioMAP Diversity Plus: hDFCGF Assay for Monokine induced gamma interferon (MIG) Biomarker Activity (AID 2283063); settings: primary human foreskin fibroblasts; actives raise or lower the signal
Method in brief: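 Fibroblasts (human foreskin, primary) dosed, 24 h, MIG by ELISA; fit bidirectional vs DMSO.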

[11] = read-out: Matrix Metallopeptidase 1 (MMP1), MMP1 (gene 4312); experiment: BSK_hDFCGF_MMP1: BioMAP Diversity Plus: hDFCGF Assay for Matrix Metallopeptidase 1 (MMP1) Biomarker Activity (AID 2283064); settings: primary human foreskin fibroblasts; actives raise or lower the signal
Method in brief: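 Primary human foreskin fibroblasts exposed to chemicals for 24 h; MMP1 measured by ELISA. Cytotoxicity tracked by SRB staining in parallel cultures; bidirectional fit relative to DMSO.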

[12] = read-out: Vascular cell adhesion molecule 1 (VCAM1), VCAM1 (gene 7412); experiment: BSK_hDFCGF_VCAM1: BioMAP Diversity Plus: hDFCGF Assay for Vascular cell adhesion molecule 1 (VCAM1) Biomarker Activity (AID 2283065); settings: primary human foreskin fibroblasts; actives raise or lower the signal;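 for AC50: VCAM-1 protein level quantified by ELISA after 24 h chemical exposure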
Method in brief: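 ELISA read-out of VCAM-1 on human skin fibroblasts, 24 h post-dose; gain or loss of signal fitted bidirectionally against DMSO baseline.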

[13] = read-out: Plasminogen activator inhibitor-1 (PAI1), SERPINE1 (gene 5054); experiment: BSK_hDFCGF_PAI1: BioMAP Diversity Plus: hDFCGF Assay for Plasminogen activator inhibitor-1 (PAI1) Biomarker Activity (AID 2283066); settings: primary human foreskin fibroblasts; actives raise or lower the signal
Method in brief: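 PAI-1 levels, determined by ELISA, served as the endpoint in human foreskin fibroblast cultures exposed to compound for 24 h, with DMSO as baseline.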

[14] = read-out: Intercellular Adhesion Molecule 1 (ICAM1), ICAM1 (gene 3383); experiment: BSK_KF3CT_ICAM1: BioMAP Diversity Plus: KF3CT Assay for Intercellular Adhesion Molecule 1 (ICAM1) Biomarker Activity (AID 2283067); settings: primary human keratinocytes with fibroblasts; actives raise or lower the signal
Method in brief: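 ELISA readout of ICAM-1; KF3CT human skin co-culture (keratinocytes + foreskin fibroblasts), 24 h post-dose; gain/loss fit vs DMSO baseline.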

[15] = read-out: Interferon-gamma inducible Protein 10 (IP10), CXCL10 (gene 3627); experiment: BSK_KF3CT_IP10: BioMAP Diversity Plus: KF3CT Assay for Interferon-gamma inducible Protein 10 (IP10) Biomarker Activity (AID 2283068); settings: primary human keratinocytes with fibroblasts; actives raise or lower the signal
Method in brief: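 Signal is secreted/surface IP-10 by ELISA in a human primary skin co-culture of keratinocytes and foreskin fibroblasts, taken 24 h post-dosing; DMSO served as negative control.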

[16] = BSK_KF3CT_SRB: Viability Assessment in the BioMAP Diversity Plus: KF3CT Assay (AID 2283069); settings: primary human keratinocytes with fibroblasts;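 note: total protein by sulforhodamine B staining as a cytotoxicity measure; read 24 h after compound addition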
Method in brief: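 Human keratinocyte and foreskin fibroblast co-culture exposed to chemical for 24 h. Total protein measured in parallel cultures by 0.1% sulforhodamine B staining after 10% TCA fixation, read at 560 nm; bidirectional fit relative to DMSO.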

[17] = read-out: Interleukin-1 alpha (IL1a), IL1A (gene 3552); experiment: BSK_KF3CT_IL1a: BioMAP Diversity Plus: KF3CT Assay for Interleukin-1 alpha (IL1a) Biomarker Activity (AID 2283070); settings: primary human keratinocytes with fibroblasts; actives raise or lower the signal
Method in brief: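 Primary human keratinocyte plus foreskin fibroblast co-culture, dosed and measured at 24 h in 96-well plates. IL-1a level quantified by ELISA; bidirectional fit relative to DMSO.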

[18] = read-out: TIMP metallopeptidase inhibitor 2 (TIMP2), TIMP2 (gene 7077); experiment: BSK_KF3CT_TIMP2: BioMAP Diversity Plus: KF3CT Assay for TIMP metallopeptidase inhibitor 2 (TIMP2) Biomarker Activity (AID 2283071); settings: primary human keratinocytes with fibroblasts; actives raise or lower the signal
Method in brief: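 Keratinocyte–fibroblast co-culture, 24 h exposure; TIMP-2 ELISA, DMSO-normalised bidirectional fit. Parallel SRB (0.1%, TCA-fixed, 560 nm) total-protein staining gauges cytotoxicity.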

[19] = read-out: Epidermal growth factor receptor (EGFR), EGFR (gene 1956); experiment: BSK_hDFCGF_EGFR: BioMAP Diversity Plus: hDFCGF Assay for Epidermal growth factor receptor (EGFR) Biomarker Activity (AID 2283057); settings: primary human foreskin fibroblasts; actives raise or lower the signal
Method in brief: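 Measured by ELISA: EGFR levels on primary human foreskin fibroblasts 24 h after chemical treatment, analysed relative to DMSO with bidirectional fitting.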

[20] = read-out: TIMP metallopeptidase inhibitor 1 (TIMP1), TIMP1 (gene 7076); experiment: BSK_hDFCGF_TIMP1: BioMAP Diversity Plus: hDFCGF Assay for TIMP metallopeptidase inhibitor 1 (TIMP1) Biomarker Activity (AID 2283062); settings: primary human foreskin fibroblasts; actives raise or lower the signal
Method in brief: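 ELISA readout of TIMP-1 from human dermal foreskin fibroblast cultures 24 h post-dosing. Curves were fitted in both directions against DMSO baseline, with SRB total-protein staining in parallel cultures as a cytotoxicity check.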

Measured: AC50

C=CCOC(Cn1ccnc1)c1ccc(Cl)cc1Cl (configuration not stated)
active: [2] 27 µM | [13] 13.9 µM | [15] 5.07 µM
not listed: [19] | [20]
inactive: all other assays above

c1ccc(Nc2ccccc2)cc1
active: [19] 34.1 µM
not listed: [20]
inactive: all other assays above

CC(C)(C)[C@@H](O)[C@@H](Cc1ccc(Cl)cc1)n1cncn1
active: [11] 1.42 µM
not listed: [19]
inactive: all other assays above

CCOC(=O)C(C)Oc1ccc(Oc2nc3ccc(Cl)cc3o2)cc1 (configuration not stated)
active: [7] 13.2 µM | [11] 20 µM
not listed: [8]
inactive: all other assays above

CCCCOCCOCCOCc1cc2c(cc1CCC)OCO2
active: [3] 20 µM | [5] 20 µM | [7] 31 µM | [8] 12.9 µM | [9] 25.3 µM | [11] 3.97 µM
not listed: [19] | [20]
inactive: all other assays above

CCCCCOC(=O)COc1cc(N2C(=O)C3=C(CCCC3)C2=O)c(F)cc1Cl
active: [2] 17.9 µM | [4] 5.55 µM | [5] 15.4 µM | [7] 22.7 µM | [10] 4.64 µM | [12] 14 µM | [15] 31.9 µM | [18] 13.4 µM
not listed: [8]
inactive: all other assays above

C#CCOC(=O)[C@@H](C)Oc1ccc(Oc2ncc(Cl)cc2F)cc1
active: [7] 14.9 µM
not listed: [19] | [20]
inactive: all other assays above

CC(C)(c1ccc(O)cc1)c1ccc(O)cc1
active: [2] 14.4 µM | [5] 6.87 µM and 25.7 µM | [7] 26.2 µM [middle of 4 runs] | [12] 8.38 µM
inactive: [1] | [2] | [3] | [4] | [5] | [6] | [9] | [10] | [11] | [12] | [13] | [14] | [15] | [16] | [17] | [18]

CCCOC(=O)NCCCN(C)C
not listed: [20]
inactive: all other assays above

CCCCOC(=O)[C@@H](C)Oc1ccc(Oc2ccc(C(F)(F)F)cn2)cc1
not listed: [19] | [20]
inactive: all other assays above

CC(=O)[C@H]1CC[C@H]2[C@@H]3CCC4=CC(=O)CC[C@]4(C)[C@H]3CC[C@]12C
active: [5] 24 µM | [7] 14.7 µM
not listed: [8] | [17]
inactive: all other assays above

COc1nc(C)nc(NC(=O)NS(=O)(=O)c2ccccc2OCCCl)n1
not listed: [8] | [20]
inactive: all other assays above

c1ccc2[nH]c(-c3cscn3)nc2c1
not listed: [19]
inactive: all other assays above
